# CTSL1 counter: blocks F. hepatica cathepsin L1 in PFM18AAP counter-screen; recombinant F. hepatica cathepsin L1, Z-Leu-Arg-MCA fluorescence; inhibition, % at 5.96 µM; hit rate 0.49% among 300,000; AID 1906;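 active means inhibition above the mean of all tested compounds plus 3 SD, set per screening campaign, cut at about 17% in these data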;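 further: 0% = plate median of test compound wells and 100% = 1 µM Z-Phe-Ala-diazomethylketone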
# HNF4A DNA FP: change in binding of human HNF4 alpha to DNA; P41235; HNF4a-FITC DNA binding, fluorescence polarization, 1 h; activity change, % at 10 µM; hit rate 0.3% among 360,000; in the data active means activity change above about 30%, passing the limit was not always enough
# Rpn11 inh: Rpn11 (human) deubiquitinase inhibition | O00487 | human 26S proteasome, Ub4-pepOG fluorescence polarization; 20S core pre-blocked with epoxomicin | inhibition, % at 20 µM | hit rate 0.59% among 360,000 | AID 588493;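 active means inhibition at 20 µM, scaled to each plate's controls, above about 33%, limit read from the data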
# Target sequence (O00487 whole entry, looked up): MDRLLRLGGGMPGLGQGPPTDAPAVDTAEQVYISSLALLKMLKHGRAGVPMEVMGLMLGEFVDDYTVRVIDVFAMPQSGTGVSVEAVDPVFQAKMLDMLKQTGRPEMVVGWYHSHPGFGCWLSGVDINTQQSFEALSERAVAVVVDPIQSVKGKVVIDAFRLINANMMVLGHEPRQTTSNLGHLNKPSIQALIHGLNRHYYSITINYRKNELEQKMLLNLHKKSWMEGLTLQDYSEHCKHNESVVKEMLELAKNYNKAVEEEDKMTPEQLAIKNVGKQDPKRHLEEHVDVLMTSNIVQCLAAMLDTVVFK
# TPT1 inhibitor: blocks Candida albicans tRNA 2'-phosphotransferase; recombinant caTPT1, FP RNA substrate dephosphorylation; inhibition, % at 5 µM; hit rate 0.81% among 300,000;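 active means inhibition above the mean of all tested compounds plus 3 SD, set per screening campaign, cut at about 24% in these data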;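 further: plate controls were DMSO alone for no effect and ferristatin control at 100 nM for full effect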
# CendR NRP1 mod: alters CendR peptide binding to human NRP-1 | O14786 | FAM-RPARPAR peptide binding to NRP-1, fluorescence polarization | inhibition, % at 25 µM | hit rate 0.85% among 360,000 | AID 602438;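 active means inhibition or corrected inhibition above about 18%, plus a signal ratio from 0.5 to 1.5, limit read from the data, passing the limit was not always enough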
# PHOSPHO1 inh: PHOSPHO1 (human) inhibition; inhibition, % at 13.3 µM; Q8TCT1; recombinant PHOSPHO1, absorbance phosphatase assay; hit rate 1.1% among 290,000; in the data active means inhibition above about 60%
# Target sequence (Q8TCT1 whole entry, looked up): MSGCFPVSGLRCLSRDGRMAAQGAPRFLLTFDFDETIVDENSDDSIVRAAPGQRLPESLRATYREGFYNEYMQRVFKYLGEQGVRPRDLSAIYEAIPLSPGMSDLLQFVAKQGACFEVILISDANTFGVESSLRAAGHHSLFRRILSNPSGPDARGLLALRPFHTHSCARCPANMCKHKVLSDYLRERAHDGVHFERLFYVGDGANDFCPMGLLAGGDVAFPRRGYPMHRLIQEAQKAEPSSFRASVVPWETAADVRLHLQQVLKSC
# TPT1 inh confirm: confirmation of Candida albicans TPT1 inhibitors | recombinant caTPT1, fluorescence polarization, RNase T1 coupled | hit rate 74% among 2,400 | shares compounds with TPT1 inhibitor | inhibition, % at 5 µM;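 active means inhibition above the primary screen limit, the mean inhibition of all tested compounds plus 3 SD, cut at about 25% in these data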
# RNase T1 inh: RNase T1 inhibition in TPT1 counter-screen | shares compounds with TPT1 inhibitor | RNase T1 cleavage, fluorescence polarization, 1536-well | inhibition, % at 5 µM | hit rate 83% among 2,400 | AID 2153;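 active means inhibition above the solvent-only control well mean plus 3 SD, limit set per screening run, cut at about 23% in these data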;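 further: plate controls were DMSO wells with enzyme for no effect and wells without RNase T1 for full effect; inhibitors block cleavage so intact labeled substrate keeps polarization high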
# Target sequence (P00651 whole entry, looked up): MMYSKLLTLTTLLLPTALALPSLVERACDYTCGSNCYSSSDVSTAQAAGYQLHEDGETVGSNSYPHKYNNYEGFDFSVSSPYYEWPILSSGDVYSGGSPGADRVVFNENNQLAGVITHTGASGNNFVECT
# Rpn11 inh conf: confirmation of human proteasome Rpn11 inhibitors | inhibition, % at 20 µM | hit rate 29% among 1,900 | shares compounds with Rpn11 inh | purified human 26S proteasome, Ub4-pepOG fluorescence polarization; proteasome pretreated with epoxomicin
# MMP-2 counter: counter-screen for RPN11 inhibitors: inhibition of human MMP-2. shares compounds with Rpn11 inh. recombinant MMP-2, FRET peptide cleavage fluorescence. inhibition, % at 20 µM. hit rate 4% among 1,900;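 further: human MMP-2 activated beforehand with APMA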
# Thrombin FP: thrombin (bovine) inhibition counter-screen | shares compounds with Rpn11 inh | bovine thrombin cleavage of Ub4-pepOG, fluorescence polarization | inhibition, % at 20 µM | hit rate 13% among 1,900;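 active means mean inhibition at least 40% at 20 µM, or signal 3 deviations below plate average, so some actives read negative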;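 further: plate controls were thrombin with DMSO for no effect and buffer wells lacking thrombin for full effect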
# HNF4a DNA conf: change in binding of human HNF4 alpha to DNA, retest. activity change, % at 12.5 µM. hit rate 99% among 210. AID 1224897. HNF4A-FITC DNA binding, fluorescence polarization, 1 h. shares compounds with HNF4A DNA FP; call rule not given here
# Active calls of the source: *; / = no result shown. Sampled rows, rich in hits. Any-hit rate of the full collection: about 3.3%. Unless noted, no stated cut-off is given here; in the data, active means inhibition above about 40%; inactive means the rest.
SMILES,CTSL1 counter,HNF4A DNA FP,Rpn11 inh,TPT1 inhibitor,CendR NRP1 mod,PHOSPHO1 inh,Rpn11 inh conf,MMP-2 counter,Thrombin FP,others
O=C(N/N=C/c1c(O)n(-c2cccc3ccccc23)c(=O)[nH]c1=O)c1ccncc1,-2.6,38.9*,/,45.0*,-141.0,23.9,/,/,/,TPT1 inh confirm=51.3*;RNase T1 inh=66.5*;HNF4a DNA conf=48.8*
O=Cc1c(C(=O)O)n(Cc2ccc(F)cc2Cl)c2ccccc12,/,-2.2,7.4,/,-2.2,22.2,/,/,/,
NC(=O)C1CCN(/C=C2\C(=O)NC(=O)N(Cc3ccco3)C2=O)CC1,-2.5,1.2,-2.4,11.7,-65.5,29.7,/,/,/,
O=C(N/N=C/c1c(O)n(CCc2ccccc2)c(=O)[nH]c1=O)c1ccncc1,5.4,11.8,-1.6,6.6,-47.5,-3.4,/,/,/,
CCCCCSc1cc(OC)c(CCNC)cc1OC,0.5,-6.6,138.3*,-1.7,5.7,16.2,12.7,-21.0,2.0,
CC(C)OCCCNC(=O)c1c(N)n(CC2CCCO2)c2nc3ccccc3nc12 (configuration not stated),3.5,5.5,45.1*,2.8,-4.5,7.1,7.0,-12.6,4.5,
CC[C@@H](O)C[C@H]1CCC[C@@]2(C[C@@H]3OC(=O)/C=C/[C@@](C)(O)[C@@H](O)[C@H](C)[C@@H](O)[C@H](OC4CCC(N(C)C)C(C)O4)[C@@H](O)[C@](C)(O)CCCCC/C=C/[C@@H]4CC(C)(C)O[C@@]4(O)C[C@H](O2)[C@H]3C)O1 (some centres not stated),/,0.2,-6.2,/,-4.3,/,/,/,/,
O=C1NC(=O)N(c2ccc(Cl)cc2)C(=O)/C1=C/c1coc2ccc(O)cc2c1=O,0.2,1.1,53.6*,10.9,-59.2,12.3,-19.0,5.6,-11.2,
O=C(NN=Cc1ccc(N(CCCl)CCCl)cc1)C(=O)c1c[nH]c2ccccc12,/,7.9,51.7*,/,4.8,/,57.2*,13.7,34.3,
O=C(c1cccn2c(=O)c3cc(Br)ccc3nc12)N1CCC2(CC1)OCCO2,1.4,-4.2,-4.4,1.0,-5.9,26.4,/,/,/,
Nc1c(C(=O)NCc2ccco2)c2nc3ccccc3nc2n1Cc1ccccc1,4.3,6.8,30.7,3.2,-16.0,-13.0,/,/,/,
Cc1cc(C=C2C(=O)N(C)C(=S)N(C)C2=O)c(C)n1-c1ccncc1,1.2,-6.4,42.1*,18.7,-49.0,43.0,7.3,-10.0,11.1,
Cc1ccc(N2C(=O)/C(=C/N3CCN(C(=O)c4ccco4)CC3)C(=O)NC2=S)cc1C,8.9,2.4,88.3*,17.2,-40.3,50.0,10.5,7.3,-0.9,
c1ccc(P(c2ccccn2)c2ccccn2)cc1,-6.6,-2.4,-4.2,-2.0,0.8,42.4,/,/,/,
CCCCCCn1c(O)c(C=Nc2c(C)n(C)n(-c3ccccc3)c2=O)c(=O)[nH]c1=O,0.1,1.7,3.9,-2.7,-6.8,-3.7,/,/,/,
C=CCn1c(=O)c(C=Nc2c(OC)cccc2[N+](=O)[O-])c(O)n(CCCC)c1=O,0.7,21.3,78.1*,51.2*,-18.2,-4.0,53.2*,5.6,47.0*,TPT1 inh confirm=30.1*;RNase T1 inh=39.0*
Cc1ccc(/C=C2\C(=O)NC(=S)N(c3ccc(F)cc3)C2=O)s1,-1.5,-2.7,30.1,13.0,-34.9,25.3,/,/,/,
Cc1cc(C)cc(-n2c(C)cc(/C=C3\C(=O)NC(=O)N(C)C3=O)c2C)c1,0.3,1.1,6.6,5.4,-4.4,-8.1,/,/,/,
Cc1ccc(/C=C2\C(=O)NC(=S)N(c3ccc(F)cc3)C2=O)o1,/,24.8,41.3*,/,-182.5,-8.2,44.2*,54.9*,56.6*,
C=Cc1ccc(Cn2c(C(=O)O)c(C=O)c3ccccc32)cc1,-0.5,3.2,37.8*,8.2,-42.5,-9.7,154.8*,-2.2,60.4*,
CCOP(=O)(OCC)/C(C#N)=C/c1ccoc1,/,10.0,53.8*,/,-60.2,32.7,0.2,-60.1,-9.4,
Cc1ccccc1NC(=NCCCN1CC1)Nc1ccccc1C,/,174.0,92.3*,/,40.5*,/,98.9*,-127.7,52.5*,
CC(C)(C#CCCCCC#CC(C)(C)[N+](C)(C)C)[N+](C)(C)C,-1.9,/,/,3.4,/,6.2,/,/,/,
Cc1ccccc1-c1ccc2n1Cc1cnnn1-c1ccccc1-2,/,-1.3,2.3,/,13.0,/,/,/,/,
O=c1[nH]c(=O)n(Cc2ccccc2)c(O)c1C=NCCCO,0.1,34.7*,/,48.5*,-148.6,-4.0,/,/,/,TPT1 inh confirm=61.6*;RNase T1 inh=75.8*;HNF4a DNA conf=61.3*
SMILES,CTSL1 counter,HNF4A DNA FP,Rpn11 inh,TPT1 inhibitor,CendR NRP1 mod,PHOSPHO1 inh,Rpn11 inh conf,MMP-2 counter,Thrombin FP,others
C=CCn1c(=O)c(C=Nc2cccc([N+](=O)[O-])c2)c(O)n(CCCC)c1=O,1.1,31.2,69.2*,113.4*,-104.7,8.0,45.9*,-19.6,31.3,TPT1 inh confirm=36.4*;RNase T1 inh=47.4*
COc1ccc(Cn2c(N)c(C(=O)NCc3ccco3)c3nc4ccccc4nc32)cc1,0.0,12.1,67.0*,48.3*,-38.0,31.5,-2.0,-37.1,-4.3,TPT1 inh confirm=10.0;RNase T1 inh=14.3
CCOP(=O)(OCC)c1ccc(O)cc1,-2.4,-6.1,-2.1,-4.1,6.8,-15.8,/,/,/,
O=C1NC(=S)N(c2ccccc2)C(=O)/C1=C/c1ccco1,2.9,-43.4,75.6*,12.3,-111.2,-24.0,90.3*,60.9*,24.1,
CCCCCCCSc1cc(OC)c(CCNC)cc1OC,0.4,3.9,-3.4,0.8,-4.1,6.6,/,/,/,
COc1ccccc1CCNCc1cccc(C(F)(F)F)c1,1.9,1.3,-3.4,-5.0,-1.6,26.5,/,/,/,
O=c1[nH]c(=S)n(-c2ccccc2)c(O)c1/C=N/N1CCCCC1c1cccnc1 (configuration not stated),4.6,36.1*,/,29.7*,-190.8,29.8,/,/,/,TPT1 inh confirm=20.9;RNase T1 inh=30.7*;HNF4a DNA conf=60.7*
CC(C)N1C(=O)/C(=C/C=C/c2ccco2)C(=O)N(Cc2ccco2)C1=O,-1.5,8.8,98.2*,94.8*,-131.2,26.2,49.2*,18.6,41.5*,TPT1 inh confirm=53.7*;RNase T1 inh=65.2*
Cc1cccn2c(=O)c3cc(C(=O)N4CCC5(CC4)OCCO5)n(C)c3nc12,-2.0,-0.5,69.4*,-4.0,2.8,29.8,-7.5,-2.8,-8.4,
O=C(NC1CC1)c1cn(Cc2ccccc2)nc1-c1ccccc1,/,-2.2,1.2,/,-9.0,/,/,/,/,

# Compound activity (PubChem)
